# Assay results from PubChem BioAssay (EPA / NIEHS).
# Inconclusive results are not listed. The source made the active and inactive calls. Rule for the calls, unless noted: active = hit-call score of the fitted dose curve at least 0.9, where 1 is the maximum; inactive = score below 0.9.
# Tests used:
# [1] = CCTE_Shafer_MEA_acute_spike_number: CCTE's Neural Acute Assay for Total Number of Spikes, Shafer Lab (AID 2284008)
# How it was run: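 Using an adaptive detector set to 8x rms noise, spikes were counted in 40-min windows before and after compound addition (0.03-40 uM) to rat cortical networks at 37 C; the well-level change from baseline was analysed relative to DMSO.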
# [2] = CCTE_Shafer_MEA_acute_firing_rate_mean: CCTE's Neural Acute Assay for Mean Firing Rate, Shafer Lab (AID 2284009);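 note: analyzed for loss of signal so actives lower firing rate relative to DMSO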
# How it was run: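 Primary rat cortical neurons on 16-electrode MEA wells were exposed on DIV 13 or 15 to compound (0.03-40 uM). Spike counts per recording time, averaged over electrodes, were compared between 40-min baseline and 40-min post-exposure recordings as percent change.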
# [3] = CCTE_Harrill_HTTr_Apoptosis_MCF7: CCTE's 6-hour Apoptosis Assessment for the High-Throughput Transcriptomics (HTTr) Platform, in MCF-7 cells cultured in DMEM + 10% fetal bovine serum, Harrill Lab (AID 2284011)
# How it was run: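 Apoptosis in MCF-7 cells grown in DMEM with 10% fetal bovine serum was scored after a six hour exposure by high content imaging of caspase-3/7 activation (CellEvent Caspase 3/7 Green), with DMSO serving as negative control and baseline.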
# [4] = CCTE_Harrill_HTTr_CellCount_MCF7: CCTE's Cell Proliferation Assessment for the High-Throughput Transcriptomics (HTTr) Platform, Harrill Lab (AID 2284012; active = hit-call score of the fitted dose curve at least 0.9, where 1 is the maximum;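 note: count of Hoechst-stained nuclei per well by high-content imaging in MCF-7 cells; cells exposed to compound for six hours; intended direction is loss of nuclei count meaning fewer cells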)
# How it was run: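 For this full-screen endpoint, MCF-7 cultures received eight compound dilutions for six hours. Well nuclei counts from Hoechst imaging were analyzed relative to DMSO.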
# [5] = CCTE_Shafer_MEA_acute_burst_number: CCTE's Neural Acute Assay for Single-Electrode Bursts, Shafer Lab (AID 2284013)
# How it was run: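 Primary rat cortical neurons on 16-electrode MEA wells, DIV 13 or 15, exposed to compound (0.03-40 uM; ≥3 wells); 40-min recordings at 37 C before and after treatment. Burst count expressed as percent change from baseline, DMSO as negative control.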
# [6] = CCTE_Shafer_MEA_acute_burst_duration_mean: CCTE's Neural Acute Assay for Mean Burst Duration, Shafer Lab (AID 2284014);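 note: hits are decreases in mean burst duration relative to DMSO controls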
# How it was run: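 Mean burst duration was compared between a 40 min baseline and a 40 min recording in the presence of compound (0.03-40 uM, 37 C), giving percent change per well. Cultures were rat cortical neurons at DIV 13 or 15; wells needed ≥10 active electrodes.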
# [7] = CCTE_Harrill_HTTr_Viability_MCF7: CCTE's 6-hour Cell Viability Assessment for the High-Throughput Transcriptomics (HTTr) Platform, in MCF-7 cells cultured in DMEM + 10% fetal bovine serum, Harrill Lab (AID 2284010)
# How it was run: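 Eight-point concentration series, six-hour exposure. Propidium iodide exclusion imaged to assess membrane integrity as a cytotoxicity readout; bidirectional fitting was done with DMSO as negative control and activity baseline.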
smiles,measurement,setting,value
On1ccccc1=S,outcome,[1],inactive
same,outcome,[2],inactive
same,outcome,[3],inactive
same,outcome,[4],inactive
same,outcome,[5],inactive
same,outcome,[6],inactive
NC(=O)NO,outcome,[3],inactive
same,outcome,[4],inactive
CCCCCCCCCCCCCCCO,outcome,[3],inactive
Nc1ccc(Nc2ccccc2)cc1,outcome,[3],inactive
same,outcome,[4],inactive
CC(=O)OCCC(C)C,outcome,[3],inactive
COCCOCCOCCOC,outcome,[7],inactive
same,outcome,[3],inactive
same,outcome,[4],inactive
CCCCCCCCO,outcome,[3],inactive
CC1=CC(=O)CC(C)(C)C1,outcome,[3],inactive
same,outcome,[4],inactive
COC(=O)c1ccccc1O,outcome,[7],inactive
same,outcome,[3],inactive
same,outcome,[4],inactive
CCN(C(=O)c1cc(C)cc(OC[C@H](C)Nc2ccncc2)c1)C(C)C,outcome,[3],inactive
same,outcome,[4],inactive
CCOCCO,outcome,[3],inactive
same,outcome,[4],inactive
CC(C)(O)c1coc(S(=O)(=O)NC(=O)Nc2c3c(cc4c2CCC4)CCC3)c1,outcome,[7],inactive
same,outcome,[3],inactive
same,outcome,[4],inactive
COCCOc1cc2cc(C(=O)NC3CCN(C(C)C)CC3)n(CC(=O)Nc3ccc(Cl)cn3)c2cn1,outcome,[3],inactive
same,outcome,[4],inactive
O=C(O)CC(O)C(=O)O (configuration not stated),outcome,[3],inactive
CC(C)=CCC/C(C)=C\CO,outcome,[3],inactive
same,outcome,[4],inactive
O=C1CCCCCN1,outcome,[3],inactive
O=C(O)c1cccc(Oc2ccccc2)c1,outcome,[7],inactive
same,outcome,[3],inactive
same,outcome,[4],inactive
COc1ccc(-n2nc(C(F)F)cc2-c2ccc(S(C)=O)cc2)cc1 (configuration not stated),outcome,[3],inactive
same,outcome,[4],inactive
CC(C)CCCCCCOC(=O)c1ccc(C(=O)OCCCCCCC(C)C)c(C(=O)OCCCCCCC(C)C)c1,outcome,[3],inactive
same,outcome,[4],inactive
Clc1nc(Cl)c(Cl)c(Cl)c1Cl,outcome,[7],inactive
same,outcome,[3],inactive
same,outcome,[4],inactive
C=CC(=C)CCC=C(C)C,outcome,[3],inactive
same,outcome,[4],inactive
Cc1ccc(C)c(O)c1,outcome,[3],inactive
CC(O)CN(CCN(CC(C)O)CC(C)O)CC(C)O (configuration not stated),outcome,[7],inactive
same,outcome,[3],inactive
same,outcome,[4],inactive
C1=CCCC=CCCC=CCC1,outcome,[3],inactive
same,outcome,[4],inactive
CCOC(=O)CC(CC(=O)OCC)(OC(C)=O)C(=O)OCC,outcome,[3],inactive
O=C1OC(=O)C2C3C=CC(C3)C12 (configuration not stated),outcome,[7],inactive
same,outcome,[3],inactive
same,outcome,[4],inactive
CC/C(=C\C(=N/O)C(N)=O)C(C)[N+](=O)[O-] (configuration not stated),outcome,[7],inactive
same,outcome,[3],inactive
same,outcome,[4],inactive
O=C1CCC(N2C(=O)c3ccccc3C2=O)C(=O)N1 (configuration not stated),outcome,[3],inactive
same,outcome,[4],inactive
CC(=O)c1ccc2c(c1)[C@H](NC(=O)c1ccc(F)cc1)[C@@H](O)C(C)(C)O2,outcome,[7],inactive
same,outcome,[3],inactive
same,outcome,[4],inactive
COC(=O)CC(=O)OC,outcome,[7],inactive
same,outcome,[3],inactive
same,outcome,[4],inactive
